Measured values: PubChem BioAssay (EPA / NIEHS)
Records with an inconclusive call do not appear. Activity calls are given as the source filed them. How the source made its calls, unless noted: active means hit-call score of the fitted dose curve at least 0.9, where 1 is the maximum; inactive means score below 0.9.

What was measured:
[1] = molecular target: Paired box protein Pax-6 (Homo sapiens) (UniProt P26367); experiment: ATG_Pax6_CIS: Attagene CIS-FACTORIAL HepG2 Assay for human Paired Box 6 (PAX6) (AID 2282956); settings: HepG2 CIS-FACTORIAL PAX6 reporter transcription, RNA readout; actives raise or lower the signal
Paired box protein Pax-6 (Homo sapiens), sequence (P26367 whole entry, looked up): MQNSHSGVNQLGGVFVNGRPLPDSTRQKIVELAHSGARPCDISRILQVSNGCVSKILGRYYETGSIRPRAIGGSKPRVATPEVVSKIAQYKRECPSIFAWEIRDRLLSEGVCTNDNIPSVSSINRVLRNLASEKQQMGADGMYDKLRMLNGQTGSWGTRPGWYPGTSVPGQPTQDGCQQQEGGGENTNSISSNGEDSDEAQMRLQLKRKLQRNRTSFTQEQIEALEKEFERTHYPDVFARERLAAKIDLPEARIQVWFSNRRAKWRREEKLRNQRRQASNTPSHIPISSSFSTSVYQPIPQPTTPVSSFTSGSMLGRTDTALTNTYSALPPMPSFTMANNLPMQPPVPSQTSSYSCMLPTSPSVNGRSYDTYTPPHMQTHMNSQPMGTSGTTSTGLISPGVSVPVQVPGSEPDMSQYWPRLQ
How it was run: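 Fluorescent RT-PCR products separated by capillary electrophoresis report PAX6-linked promoter mRNA in HepG2 cells 24 h post-dose. Curves fitted bidirectionally, DMSO as negative control.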

[2] = ATG_PPRE_CIS: Attagene CIS-FACTORIAL HepG2 Assay for human Peroxisome Proliferator-activated Response Element (PPRE) (AID 2282958); settings: HepG2 PPRE cis-element reporter, Attagene transcription factor profiling; actives raise or lower the signal
How it was run: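 Measured endpoint: PPRE-controlled reporter mRNA, detected by RT-PCR and capillary electrophoresis fluorescence, from transiently transfected HepG2 cells 24 h after dosing. Curves fitted in both directions using DMSO baseline.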

[3] = ATG_RORE_CIS: Attagene CIS-FACTORIAL HepG2 Assay for human RAR-related Orphan Receptor Element (RORE) (AID 2282959); settings: HepG2 Attagene cis-factorial RORE reporter, mRNA; actives raise or lower the signal
How it was run: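 Transiently transfected HepG2 reporter cells were treated 24 h. Reporter transcripts were detected by RT-PCR and capillary electrophoresis, with bidirectional fitting against DMSO.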

[4] = ATG_Sox_CIS: Attagene CIS-FACTORIAL HepG2 Assay for human SRY-box transcription factor (SOX) (AID 2282960); settings: HepG2 Attagene cis-factorial SOX reporter, mRNA; actives raise or lower the signal
How it was run: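 Gain- or loss-of-signal endpoint, fitted bidirectionally with DMSO as negative control. Based on reporter mRNA from transfected HepG2 cells harvested 24 h post-treatment and quantified via RT-PCR and capillary electrophoresis.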

[5] = molecular target: Transcription factor Sp1 (Homo sapiens) (UniProt P08047); experiment: ATG_Sp1_CIS: Attagene CIS-FACTORIAL HepG2 Assay for human Specificity Protein 1 (Sp1) (AID 2282961); settings: HepG2 Sp1 cis-reporter transcription, actives raise or lower the signal
Transcription factor Sp1 (Homo sapiens), sequence (P08047 whole entry, looked up, the tested form may be a part): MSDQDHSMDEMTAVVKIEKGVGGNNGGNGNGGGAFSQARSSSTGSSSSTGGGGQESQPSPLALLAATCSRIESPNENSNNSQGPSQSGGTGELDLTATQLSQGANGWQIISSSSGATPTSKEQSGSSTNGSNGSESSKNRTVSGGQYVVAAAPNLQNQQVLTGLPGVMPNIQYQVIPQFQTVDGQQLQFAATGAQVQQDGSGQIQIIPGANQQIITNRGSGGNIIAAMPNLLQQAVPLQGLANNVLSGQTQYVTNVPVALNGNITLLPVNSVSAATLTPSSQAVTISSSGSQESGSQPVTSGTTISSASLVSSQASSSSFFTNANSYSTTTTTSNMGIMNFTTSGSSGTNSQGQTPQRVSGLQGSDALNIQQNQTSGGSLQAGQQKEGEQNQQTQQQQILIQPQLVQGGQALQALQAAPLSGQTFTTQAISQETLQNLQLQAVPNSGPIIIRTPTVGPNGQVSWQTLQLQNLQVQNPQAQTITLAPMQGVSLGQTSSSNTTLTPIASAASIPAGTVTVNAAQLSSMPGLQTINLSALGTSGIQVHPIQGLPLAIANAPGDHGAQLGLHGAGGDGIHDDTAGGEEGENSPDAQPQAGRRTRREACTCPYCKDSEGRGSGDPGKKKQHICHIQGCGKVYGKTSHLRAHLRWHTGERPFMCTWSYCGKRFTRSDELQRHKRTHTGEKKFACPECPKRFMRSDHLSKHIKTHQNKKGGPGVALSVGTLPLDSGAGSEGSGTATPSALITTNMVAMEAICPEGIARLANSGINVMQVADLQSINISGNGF
How it was run: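 Endpoint reflects endogenous Sp1 transcriptional activity, not an exogenous fusion protein: HepG2 cells with transfected cis-regulated reporters, 24 h dosing, RT-PCR/capillary electrophoresis mRNA read-out, DMSO-normalised bidirectional fit.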

[6] = ATG_SREBP_CIS: Attagene CIS-FACTORIAL HepG2 Assay for human Sterol Regulatory Element Binding (SREBP) (AID 2282962); settings: HepG2 Attagene cis-factorial SREBP reporter, mRNA; actives raise or lower the signal
How it was run: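 Endogenous factor activity is measured in HepG2 through multiplexed reporter units under cis-element control. Following a 24 h incubation, reporter transcripts are reverse-transcribed, PCR-amplified and sized by capillary electrophoresis; activity is fitted in both directions relative to DMSO.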

[7] = molecular target: Signal transducer and activator of transcription 3 (Homo sapiens) (UniProt P40763); experiment: ATG_STAT3_CIS: Attagene CIS-FACTORIAL HepG2 Assay for human Signal Transducer and Activator of Transcription 3 (STAT3) (AID 2282963); settings: HepG2, Attagene cis-factorial STAT3 reporter transcription; actives raise or lower the signal
Signal transducer and activator of transcription 3 (Homo sapiens), sequence (P40763 whole entry, looked up): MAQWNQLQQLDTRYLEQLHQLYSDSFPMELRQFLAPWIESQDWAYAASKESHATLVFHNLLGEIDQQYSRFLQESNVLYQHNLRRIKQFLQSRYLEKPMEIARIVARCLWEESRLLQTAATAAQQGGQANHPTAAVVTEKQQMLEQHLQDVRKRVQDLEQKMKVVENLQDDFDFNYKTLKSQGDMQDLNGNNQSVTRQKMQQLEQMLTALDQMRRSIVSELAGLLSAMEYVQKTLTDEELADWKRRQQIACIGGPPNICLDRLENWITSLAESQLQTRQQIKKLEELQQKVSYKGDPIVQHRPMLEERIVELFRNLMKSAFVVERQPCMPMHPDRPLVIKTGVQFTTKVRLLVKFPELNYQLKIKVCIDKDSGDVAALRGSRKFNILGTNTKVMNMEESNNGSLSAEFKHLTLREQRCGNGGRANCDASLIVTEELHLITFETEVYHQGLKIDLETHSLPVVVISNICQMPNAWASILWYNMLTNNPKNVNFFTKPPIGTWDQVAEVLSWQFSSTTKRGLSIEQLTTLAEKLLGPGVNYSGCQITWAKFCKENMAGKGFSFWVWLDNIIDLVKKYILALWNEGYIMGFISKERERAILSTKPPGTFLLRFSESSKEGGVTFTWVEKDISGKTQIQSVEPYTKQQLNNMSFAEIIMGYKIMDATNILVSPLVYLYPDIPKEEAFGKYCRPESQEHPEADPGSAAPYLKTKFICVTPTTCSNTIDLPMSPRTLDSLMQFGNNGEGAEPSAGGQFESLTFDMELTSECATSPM
How it was run: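 Readout is reporter transcript quantified by RT-PCR and capillary electrophoresis, with 6-FAM primer extension and HpaI digestion. Total RNA is taken 24 h after dosing transiently transfected HepG2 carrying cis-regulated reporter units. Bidirectional fit against DMSO.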

[8] = ATG_TA_CIS: Attagene CIS-FACTORIAL HepG2 Assay for human TA Basal Promoter (AID 2282964); settings: HepG2 Attagene CIS-factorial TA basal promoter reporter; actives raise or lower the signal
How it was run: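 Background-control readout: TA basal promoter reporter mRNA, fitted in both directions relative to DMSO. Measured by RT-PCR and capillary electrophoresis 24 hours after treating HepG2 human liver cells transiently carrying multiplexed cis-regulated reporter constructs.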

[9] = ATG_TCF_b_cat_CIS: Attagene CIS-FACTORIAL HepG2 Assay for human T-Cell-Factor with beta-catenin (TCF/b-cat) (AID 2282965); settings: HepG2 TCF/beta-catenin cis-reporter transcription, actives raise or lower the signal
How it was run: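 Endogenous TCF/LEF activity read as reporter transcript level via RT-PCR and capillary electrophoresis fluorescence in transfected HepG2, 24 h exposure; gain or loss of signal fitted against DMSO controls.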

[10] = ATG_TAL_CIS: Attagene CIS-FACTORIAL HepG2 Assay for human TAL Basal Promoter (AID 2282966); settings: HepG2 Attagene cis-factorial TAL promoter reporter; actives raise or lower the signal;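 further: background control endpoint measuring basal TAL promoter reporter mRNA not a specific factor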
How it was run: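 Human hepatoma HepG2 cells, transfected with promoter-regulated reporter units, were treated 24 h. Reporter transcript levels, measured through RT-PCR and capillary electrophoresis, were fitted for gain or loss relative to DMSO.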

[11] = ATG_TGFb_CIS: Attagene CIS-FACTORIAL HepG2 Assay for human Transforming Growth Factor (TGF) (AID 2282967); settings: HepG2 Attagene CIS TGFb reporter, mRNA transcription; actives raise or lower the signal
How it was run: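 Endogenous TGFB1-linked transcription factor activity read as reporter mRNA via RT-PCR and capillary electrophoresis, 24 h after dosing transiently transfected HepG2 cells. Gain or loss of signal fitted relative to DMSO.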

[12] = molecular target: Nuclear receptor subfamily 1 group I member 3 (Homo sapiens) (UniProt Q14994); experiment: ATG_CAR_TRANS: Attagene TRANS-FACTORIAL HepG2 Assay for human Constitutive Androstane Receptor (CAR) (AID 2282969; active means hit-call score of the fitted dose curve at least 0.9, where 1 is the maximum;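 further: activators raise reporter mRNA above DMSO so AC50 marks induction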); settings: HepG2 Attagene TRANS-FACTORIAL CAR reporter
Nuclear receptor subfamily 1 group I member 3 (Homo sapiens), sequence (Q14994 whole entry, looked up, the tested form may be a part): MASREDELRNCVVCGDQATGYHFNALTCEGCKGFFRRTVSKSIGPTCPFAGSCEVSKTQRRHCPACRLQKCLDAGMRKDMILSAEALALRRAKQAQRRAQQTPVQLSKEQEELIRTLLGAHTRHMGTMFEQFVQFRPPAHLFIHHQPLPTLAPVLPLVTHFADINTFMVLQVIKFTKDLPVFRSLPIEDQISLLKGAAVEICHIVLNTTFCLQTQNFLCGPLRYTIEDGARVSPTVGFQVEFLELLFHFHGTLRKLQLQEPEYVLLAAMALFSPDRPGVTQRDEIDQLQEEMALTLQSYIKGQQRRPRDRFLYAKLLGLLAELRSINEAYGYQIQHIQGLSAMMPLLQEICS
How it was run: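 Signal is reporter mRNA induction relative to DMSO, measured 24 h after dosing by RT-PCR with fluorescent primer extension and capillary electrophoresis. Human HepG2 liver cells carried transiently transfected chimeric NR-Gal4/GAL4-UAS reporter constructs.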

[13] = molecular target: X-box-binding protein 1 (Homo sapiens) (UniProt P17861); experiment: ATG_Xbp1_CIS: Attagene CIS-FACTORIAL HepG2 Assay for human X-box Binding Protein 1 (XBP1) (AID 2282972); settings: HepG2 XBP1 cis-element reporter, Attagene multiplex; actives raise or lower the signal
X-box-binding protein 1 (Homo sapiens), sequence (P17861 whole entry, looked up): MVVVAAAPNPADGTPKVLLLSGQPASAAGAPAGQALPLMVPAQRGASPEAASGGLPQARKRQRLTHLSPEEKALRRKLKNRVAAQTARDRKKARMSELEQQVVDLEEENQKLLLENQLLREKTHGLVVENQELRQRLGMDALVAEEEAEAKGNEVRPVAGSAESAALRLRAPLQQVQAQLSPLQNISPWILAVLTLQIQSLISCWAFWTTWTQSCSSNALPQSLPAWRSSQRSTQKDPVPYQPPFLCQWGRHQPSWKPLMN
How it was run: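 Multiplexed cis-reporter readout in transfected HepG2 liver cells. Exposure lasted 24 hours. Activity in either direction was fitted against DMSO as negative control and baseline.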

[14] = ATG_M_19_TRANS: Attagene TRANS-FACTORIAL HepG2 Assay for M19 Transcription Factor (Internal Marker) (AID 2282974; active means hit-call score of the fitted dose curve at least 0.9, where 1 is the maximum); settings: HepG2 Attagene TRANS-FACTORIAL M19 internal marker reporter
How it was run: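 Using RT-PCR and capillary electrophoresis, reporter mRNA from transiently transfected human HepG2 cells was quantified following 24 h exposure; activity was fitted in the positive direction against DMSO.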

[15] = ATG_VDRE_CIS: Attagene CIS-FACTORIAL HepG2 Assay for human Vitamin D Receptor Element (VDRE) (AID 2282968); settings: HepG2 VDRE cis-reporter transcription, actives raise or lower the signal
How it was run: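 Readout is VDRE-driven reporter mRNA reflecting endogenous factor activity in human HepG2 cells, sampled 24 h post-dose. Quantification used labelled RT-PCR products separated by capillary electrophoresis; bidirectional analysis relative to DMSO.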

[16] = molecular target: Steroid hormone receptor ERR1 (Homo sapiens) (UniProt P11474); experiment: ATG_ERRa_TRANS: Attagene TRANS-FACTORIAL HepG2 Assay for human Estrogen-Related Receptor alpha (ERRa) (AID 2282971; active means hit-call score of the fitted dose curve at least 0.9, where 1 is the maximum); settings: HepG2 Attagene TRANS reporter, ERRa transactivation
Steroid hormone receptor ERR1 (Homo sapiens), sequence (P11474 whole entry, looked up, the tested form may be a part): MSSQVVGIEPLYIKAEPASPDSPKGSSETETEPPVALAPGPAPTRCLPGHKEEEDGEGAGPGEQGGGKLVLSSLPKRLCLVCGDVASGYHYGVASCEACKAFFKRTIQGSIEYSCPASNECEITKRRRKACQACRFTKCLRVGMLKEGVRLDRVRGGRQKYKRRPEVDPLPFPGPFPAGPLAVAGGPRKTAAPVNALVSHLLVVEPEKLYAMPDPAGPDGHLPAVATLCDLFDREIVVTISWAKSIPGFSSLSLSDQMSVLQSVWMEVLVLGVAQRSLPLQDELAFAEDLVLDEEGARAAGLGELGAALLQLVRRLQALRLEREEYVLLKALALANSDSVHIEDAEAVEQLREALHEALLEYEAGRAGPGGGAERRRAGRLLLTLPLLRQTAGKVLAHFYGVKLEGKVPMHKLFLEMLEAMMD
How it was run: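 Signal gain relative to DMSO for an ERRa-Gal4 chimeric receptor, read as reporter mRNA by RT-PCR/capillary electrophoresis. Human HepG2 liver cells, transient multiplex reporter transfection, 24 h chemical exposure.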

[17] = ATG_GAL4_TRANS: Attagene TRANS-FACTORIAL HepG2 Assay for GAL4 (Internal Marker) (AID 2282976; active means hit-call score of the fitted dose curve at least 0.9, where 1 is the maximum); settings: HepG2 Attagene TRANS GAL4 internal marker reporter
How it was run: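 Liver HepG2 line bearing multiplexed GAL4-UAS reporter constructs; 24 h chemical treatment. Transcripts were quantified as fluorescent fragments on capillary electrophoresis after RT-PCR and HpaI cut, with activity fitted upward from DMSO.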

[18] = molecular target: Estrogen receptor (Homo sapiens) (UniProt P03372); experiment: ATG_ERa_TRANS: Attagene TRANS-FACTORIAL HepG2 Assay for human Estrogen Receptor alpha (ERa) (AID 2282970; active means hit-call score of the fitted dose curve at least 0.9, where 1 is the maximum); settings: HepG2 Attagene TRANS ERa GAL4 reporter, mRNA
Estrogen receptor (Homo sapiens), sequence (P03372 whole entry, looked up, the tested form may be a part): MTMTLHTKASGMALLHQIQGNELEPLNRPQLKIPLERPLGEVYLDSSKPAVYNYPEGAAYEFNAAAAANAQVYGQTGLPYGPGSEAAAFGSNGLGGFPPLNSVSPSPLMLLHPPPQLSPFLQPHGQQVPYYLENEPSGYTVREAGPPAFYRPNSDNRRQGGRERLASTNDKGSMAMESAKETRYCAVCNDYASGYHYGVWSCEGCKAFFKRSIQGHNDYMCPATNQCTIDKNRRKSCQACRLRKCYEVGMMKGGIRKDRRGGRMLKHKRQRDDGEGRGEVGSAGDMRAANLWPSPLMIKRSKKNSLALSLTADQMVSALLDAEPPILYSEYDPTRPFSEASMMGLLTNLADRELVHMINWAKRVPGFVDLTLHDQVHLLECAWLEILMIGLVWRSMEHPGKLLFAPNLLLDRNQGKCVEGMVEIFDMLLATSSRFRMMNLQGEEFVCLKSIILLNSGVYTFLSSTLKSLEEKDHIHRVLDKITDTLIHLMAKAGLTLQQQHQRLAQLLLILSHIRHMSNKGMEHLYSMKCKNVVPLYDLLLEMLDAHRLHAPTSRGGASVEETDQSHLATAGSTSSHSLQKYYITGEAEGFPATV
How it was run: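 Signal derives from fluorescence of labelled reporter PCR fragments separated by capillary electrophoresis. HepG2 cells transiently carrying multiple GAL4-UAS reporter units were treated 24 hours, and induction above DMSO baseline was fitted as activity.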

[19] = molecular target: Estrogen-related receptor gamma (Homo sapiens) (UniProt P62508); experiment: ATG_ERRg_TRANS: Attagene TRANS-FACTORIAL HepG2 Assay for human Estrogen-Related Receptor gamma (ERRg) (AID 2282977; active means hit-call score of the fitted dose curve at least 0.9, where 1 is the maximum;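 further: hits increase reporter signal over DMSO so potencies reflect activators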); settings: HepG2 Attagene TRANS reporter, ERRg transactivation
Estrogen-related receptor gamma (Homo sapiens), sequence (P62508 whole entry, looked up, the tested form may be a part): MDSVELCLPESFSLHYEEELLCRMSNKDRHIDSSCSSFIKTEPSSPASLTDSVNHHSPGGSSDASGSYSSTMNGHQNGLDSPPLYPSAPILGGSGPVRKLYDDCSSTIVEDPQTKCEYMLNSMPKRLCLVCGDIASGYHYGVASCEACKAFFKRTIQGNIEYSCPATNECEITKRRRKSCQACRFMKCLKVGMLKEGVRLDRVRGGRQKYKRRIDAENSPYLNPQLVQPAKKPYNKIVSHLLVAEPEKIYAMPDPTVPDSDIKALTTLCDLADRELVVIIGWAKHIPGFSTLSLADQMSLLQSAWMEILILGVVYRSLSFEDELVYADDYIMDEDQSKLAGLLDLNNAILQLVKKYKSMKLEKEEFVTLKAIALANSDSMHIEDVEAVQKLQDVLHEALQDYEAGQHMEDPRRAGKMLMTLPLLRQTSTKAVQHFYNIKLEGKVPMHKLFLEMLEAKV
How it was run: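 Exogenous NR-Gal4 chimera activity measured as reporter transcript induction after 24 h in transiently transfected HepG2 cells. RNA reverse-transcribed, PCR-amplified, 6-FAM-labelled and resolved by capillary electrophoresis; increase over DMSO baseline.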

Measured: AC50

CC1(C)C(=O)N(Cl)C(=O)N1Br
inactive: [1] | [2] | [3] | [4] | [5] | [6] | [7] | [8] | [9] | [10] | [11] | [12] | [13] | [14]

Nc1ccn([C@H]2CS[C@@H](CO)O2)c(=O)n1
inactive: [1] | [2] | [3] | [4] | [5] | [6] | [7] | [8] | [9] | [11] | [12] | [13] | [14]

CCCC1O[C@@H]2C[C@H]3[C@@H]4CCC5=CC(=O)C=C[C@]5(C)[C@H]4[C@@H](O)C[C@]3(C)[C@]2(C(=O)CO)O1 (stereo partly drawn)
inactive: [1] | [2] | [4] | [6] | [7] | [8] | [10] | [15] | [16] | [13]
active: [9] 100 µM | [11] 9.41 µM

CCOC(=O)CC(C)O (stereo not drawn)
inactive: [1] | [2] | [3] | [4] | [5] | [6] | [7] | [8] | [9] | [10] | [15] | [13] | [14] | [17]

OC[C@H]1O[C@@H](Oc2ccc(O)cc2)[C@H](O)[C@@H](O)[C@@H]1O
inactive: [1] | [2] | [3] | [5] | [6] | [7] | [8] | [10] | [11] | [15] | [13]

NCC1CCCC(CN)C1 (stereo not drawn)
inactive: [1] | [2] | [4] | [5] | [6] | [7] | [8] | [10] | [11] | [15] | [16] | [13] | [17]

CC(C)(C)CC(C)(C)c1ccc(OCCOCC[N+](C)(C)Cc2ccccc2)cc1
active: [9] 12 µM
inactive: [1] | [2] | [4] | [5] | [7] | [8] | [10] | [11] | [15] | [18] | [16] | [13] | [14] | [17] | [19]

CC(C)c1ccccc1O
inactive: [1] | [3] | [4] | [5] | [6] | [7] | [8] | [9] | [10] | [11] | [15] | [13] | [14]

C=C(C)C1CC=C(C)C(=O)C1 (stereo not drawn)
inactive: [1] | [3] | [4] | [5] | [6] | [7] | [8] | [9] | [10] | [11] | [15]

Cc1c(OCC(F)(F)F)ccnc1CS(=O)c1nc2ccccc2[nH]1 (stereo not drawn)
active: [1] 43.5 µM | [3] 19.8 µM | [8] 37.3 µM | [9] 57.7 µM
inactive: [2] | [4] | [5] | [6] | [7] | [10] | [11] | [13]

Cc1cc(C)nc(NS(=O)(=O)c2ccc(N)cc2)n1
inactive: [1] | [2] | [4] | [5] | [6] | [7] | [8] | [9] | [10] | [11] | [12] | [13] | [14]

O=c1[nH]c(=O)c2cn[nH]c2[nH]1
inactive: [1] | [3] | [4] | [5] | [6] | [7] | [8] | [9] | [10] | [11] | [15] | [16] | [13] | [14] | [17] | [19]

O=C1OC[C@H](Cc2cccc(O)c2)[C@H]1Cc1cccc(O)c1
inactive: [1] | [2] | [3] | [5] | [6] | [7] | [8] | [9] | [10] | [11]
active: [15] 21.8 µM

CCCCSCCCC
inactive: [1] | [2] | [3] | [4] | [5] | [6] | [7] | [8] | [9] | [10] | [11] | [12] | [13] | [17]
